Bioassay records from PubChem BioAssay.
ALR H2O2 inh = inhibitors of human sulfhydryl oxidase ALR. inhibition, % (test concentration not listed). purified ALR, DTT oxidation, H2O2 HRP-luminol luminescence. 3.8% of 290,000 active. P55789;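 active = mean replicate inhibition above about 79%, with every replicate also reaching it, limit read from the data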
Target sequence (P55789 whole entry, looked up): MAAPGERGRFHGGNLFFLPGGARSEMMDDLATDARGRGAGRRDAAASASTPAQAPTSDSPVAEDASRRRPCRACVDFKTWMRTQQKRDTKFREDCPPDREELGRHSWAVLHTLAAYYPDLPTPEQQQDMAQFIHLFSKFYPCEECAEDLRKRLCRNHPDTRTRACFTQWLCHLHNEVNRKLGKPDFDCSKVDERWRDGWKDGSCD
LANA-H2B inh = blocks KSHV LANA binding to histone H2A/H2B | cell-free LANA-H2A/H2B peptide, fluorescence polarization | Q9QR71 | inhibition, % (test concentration not listed) | 0.6% of 320,000 active; in the data active = inhibition mostly above about 10%, no sharp cut-off; inactive = mostly below about 6.7%
rCAG binder = binds r(CAG) RNA repeats; r(CAG) RNA repeat, TO-PRO-1 dye displacement fluorescence; inhibition, % at 3 µM; 1.3% of 370,000 active; AID 651821;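 active = inhibition above the plate cutoff, the mean of all test compounds on that plate plus 3 SD, cut at about 35% in these data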;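 note: 0% = DMSO alone and 100% = 100 µM mitoxantrone as full dye displacement; higher means more dye released from RNA so lower well fluorescence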
ABHD5 PLIN5 PPI = ABHD5-PLIN5 protein interaction inhibition; Split G. princeps luciferase complementation, luminescence, 4 h; inhibition, % at 4 µM; 0.78% of 360,000 active;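 active = inhibition above the mean inhibition across every tested compound plus 3 SD, cut at about 22% in these data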;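 note: 0% = DMSO only wells and the 100% control is not disclosed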
PRMT1 inh = PRMT1 (human) inhibition, primary screen | Q99873 | recombinant PRMT1, activity-based probe fluorescence polarization | inhibition, % at 2.79 µM | 1.3% of 370,000 active;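 active = inhibition above about 21% made by adding two undisclosed values, limit read from the data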
Target sequence (Q99873 whole entry, looked up): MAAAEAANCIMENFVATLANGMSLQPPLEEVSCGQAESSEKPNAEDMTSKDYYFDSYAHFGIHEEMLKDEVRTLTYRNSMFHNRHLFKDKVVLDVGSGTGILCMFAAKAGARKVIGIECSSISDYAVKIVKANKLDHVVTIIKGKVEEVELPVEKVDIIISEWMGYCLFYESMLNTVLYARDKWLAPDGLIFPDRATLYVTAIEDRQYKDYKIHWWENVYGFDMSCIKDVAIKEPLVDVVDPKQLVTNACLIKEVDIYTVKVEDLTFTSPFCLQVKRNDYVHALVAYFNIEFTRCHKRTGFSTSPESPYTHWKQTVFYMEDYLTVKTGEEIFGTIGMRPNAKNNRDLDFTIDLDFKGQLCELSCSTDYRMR
Rtt109 HAT inh = inhibitors of Candida albicans Rtt109/Vps75 histone acetyltransferase. 0.16% of 330,000 active. inhibition, % at 34.9 µM. Q5AAJ8. AID 540336. purified Rtt109/Vps75, ThioGlo CoA-SH fluorescence, 4 h;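 active = inhibition of at least 50% in every replicate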
An asterisk follows results filed as active; i = inactive; · = no result shown. Shown are actives, neighbours in structure and some others; about 5.9% of the full set was active somewhere.

SMILES	ALR H2O2 inh	LANA-H2B inh	rCAG binder	ABHD5 PLIN5 PPI	PRMT1 inh	Rtt109 HAT inh
COC(=O)c1cc2c(c3c4ccccc4n(S(=O)(=O)c4cccc(C)c4)c13)C(=O)N(C)C2	·	·	11	·	1	·
O=C(CSc1nnc(-c2cccnc2)o1)Nc1nccs1	99*	-1	3	1	2	-7
COc1ccc2nc(C)cc(Nc3ccc(N4CCN(C)CC4)cc3)c2c1	96*	-3	6	5	-4	-5
C(=Nc1ccc(Nc2ccccc2)cc1)c1ccc2ccccc2c1	·	5	·	-2	·	-7
Cc1ccc2oc(=O)c(/C=C(\O)CC(C)C)nc2c1	82*	4	6	3	5	·
O=C(NNC(=S)Nc1ccccc1)c1ccc(O)cc1	99*	4	-4	-1	4	-4
COc1ccc(NC2CCCN(C(=O)CCn3cccn3)C2)cc1 (stereo not drawn)	99*	-1	-5	-8	0	-5
CCCc1[nH][nH]c(=O)c1C(c1ccc(Br)cc1)C(C#N)C#N (stereo not drawn)	95*	i	5	5	3	5
CCCc1cc(C(=O)Nc2sc(C)c(CC)c2C#N)no1	·	-3	9	-1	3	9
CC(=O)Nc1ccc(NC(=O)CSc2ccc(-c3ccco3)nn2)cc1	96*	5	7	10	15	-4
CN(C)CCCNC(=O)c1ccccn1	1	-1	4	7	-1	5
Cc1ccc(OCC(=O)NNc2c3ccccc3nc3ccccc23)cc1	96*	0	13	4	0	8
CC(C)(C)OC(=O)Nc1ccccc1-n1nnnc1C(C(=O)c1ccccc1)N1CCN(c2ccccn2)CC1 (stereo not drawn)	·	·	8	0	1	·
O=C(Cc1ccc(Cl)cc1)N1CCc2ccccc2C1	·	20*	2	-3	1	-22
O=C(CSc1nnc(-c2ccccc2)n1-c1ccccc1)Nc1ccccc1-c1ccccc1	·	·	1	·	0	·
COc1ccccc1N1CCN(C(=O)c2ccco2)CC1	38	17*	-1	-7	2	-7
Cc1nc2cc(NS(=O)(=O)c3cccc4cccnc34)ccc2s1	-9	-2	-4	-3	6	-3
CCOC(=O)/C(=C\c1cn(C)c2ccccc12)[N+](=O)[O-]	95*	2	3	-1	1	1
O=C(Nc1cccs1)Nc1ccccc1Cl	89*	3	2	-2	3	-2
CC(=O)C1(C(=O)NCc2ccccc2)CC(c2ccccn2)=NO1 (stereo not drawn)	·	·	5	·	0	·
COCC(=O)Nc1ccc(S(=O)(=O)Nc2onc(C)c2C)cc1	·	·	2	4	5	·
COc1ccc(CNS(=O)(=O)c2cc(Br)ccc2Br)c(OC)c1	·	·	4	·	-3	·
CS(=O)(=O)N(CC(=O)Nc1ccccc1C(=O)NCc1ccccc1)c1ccc2c(c1)OCCO2	3	86*	1	0	9	10
CCC(C)c1ccc(O)c(NC(=O)c2cccnc2)c1 (stereo not drawn)	95*	-1	4	-7	2	-5
COc1ccc(C(=O)OCC(=O)c2ccco2)cc1[N+](=O)[O-]	·	·	4	5	-1	·
SMILES	ALR H2O2 inh	LANA-H2B inh	rCAG binder	ABHD5 PLIN5 PPI	PRMT1 inh	Rtt109 HAT inh
Cc1occc1-c1nnc(SCC(=O)c2ccc3c(c2)OCCO3)n1CC1CCCO1 (stereo not drawn)	23	1	2	9	2	1
CSc1ccc(C=NNC(=O)c2cc(-c3ccc(Cl)cc3)n[nH]2)cc1	·	·	5	·	-3	·
COC(=O)CCC(=O)Nc1sc(Cc2ccccc2)c(C)c1C(N)=O	4	22*	7	0	24*	-3
CC(C)(C)OC(=O)N1CCC[C@H]1C(=O)NCc1ccc(F)cc1F	·	·	1	4	-4	·
O=C(CBr)c1ccc([N+](=O)[O-])c(CS(=O)(=O)c2ccc(Cl)cc2)c1	7	-2	14	27*	10	-14
O=C(COc1ncnc2scc(-c3ccc(F)cc3)c12)NCc1ccco1	6	-3	5	10	5	-2
C=CCn1c(C)csc1=Nc1ccc(C(C)=O)cc1	16	-1	-2	0	-2	7
CC1(C)CC(NC(=O)c2ccccc2)CC(C)(C)N1	·	-9	-2	7	-10	-5
Cc1cc(C(=O)N/N=C/c2ccco2)c2ccccc2n1	-5	0	1	5	1	-5
Cc1c(Cl)cccc1N(CC(=O)O)S(C)(=O)=O	0	11*	-3	-4	-2	-8
Cc1ccc(NC2CCCN(C(=O)CCN3CCCCO3)C2)cc1C (stereo not drawn)	98*	-5	-5	-6	0	-3
Cc1cccc(C2CN(C)CCc3c2cc(O)c(O)c3Cl)c1 (stereo not drawn)	98*	-18	1	-8	-1	2
CCOc1cc(C2Nc3ccccc3NC3=C2C(=O)CC(C)(C)C3)ccc1O (stereo not drawn)	90*	-1	2	-2	3	1
NC(=O)CSc1nc2cc(S(=O)(=O)N3CCOCC3)ccc2o1	·	-1	3	3	12	-1
COc1ccc(NC(=O)CSc2nnc(-c3n[nH]c4c3CCC4)n2N)cc1	·	·	0	·	-1	·
CCOc1ccc(-c2cccc(NS(=O)(=O)c3cc([N+](=O)[O-])ccc3Cl)c2)nn1	·	·	40*	2	-2	15
CCc1nccn1CCC(=O)N1CCCC(Nc2ccc(F)cc2)C1 (stereo not drawn)	99*	0	-1	-15	-1	1
CCOc1ccc(NC(=O)CN2C(=O)c3cccc4cccc2c34)cc1	·	·	0	·	5	·
CCOC(=O)C1(CCCc2ccccc2)CCN(CCCn2cccn2)CC1	-1	-2	-8	4	0	4
Nc1c(C(=O)Nc2ccc(S(=O)(=O)N3CCCC3)cc2)sc2nc3ccc(OC(F)(F)F)cc3cc12	-2	-6	·	-4	·	-5
c1ccc(N/N=C(\Cc2ncc[nH]2)c2ccccc2)cc1	99*	7	8	7	8	2
O=C(O)CCc1ccc(-c2cccs2)n1NC(=O)c1ccc(Cl)cc1	98*	-1	12	2	17	5
CCc1c(C)[nH]n(-c2ccc(Oc3ccccc3)c(S(=O)(=O)O)c2)c1=O	99*	-4	·	-9	·	-20
O=c1oc2ccccc2nc1/C=C(\O)c1ccc(Br)cc1	-7	16	·	-1	·	19
